Reference: PubChem BioAssay AID1159580 (chemical genetic matrix, 2015)
The whole screen tested about 5,500 compounds, of which about 2,000 (36%) were called active. Another 18% or so got no clear call; they are omitted. No stated cut-off is given here; in the data, active means normalized growth mostly below about 0.91 (no sharp cut-off); inconclusive means no clear call, values can overlap the other calls; inactive means mostly above about 0.92. Some of the results follow.

Assay: chemical genetic growth profiling, strain panel (AID 1159580);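 further: tested at 20 µM; growth read once vehicle control cultures reached saturation at 30 °C; 1 = growth at the plate median or of vehicle wells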
Details: S. cerevisiae deletion strains, growth OD

Measured: normalized growth

CC(C)c1ccc(-c2cc(=O)c3ccccc3o2)cc1
active: locus YHR030C, strain SLT2, stronger effect = lower value 0.631 | locus YKL048C, strain ELM1, stronger effect = lower value 0.797 | locus YLR113W, strain HOG1, stronger effect = lower value 0.596 | locus YPL256C, strain CLN2, stronger effect = lower value 0.714
inactive: locus YAR019C, strain CDC15, stronger effect = lower value 0.937 | locus YBL105C, strain PKC1, stronger effect = lower value 0.935 | locus YBR135W, strain CKS1, stronger effect = lower value 0.932 | locus YBR136W, strain MEC1, stronger effect = lower value 0.941 | locus YBR160W, strain CDC28, stronger effect = lower value 0.941 | locus YDL017W, strain CDC7, stronger effect = lower value 0.932 | locus YDL028C, strain MPS1, stronger effect = lower value 0.933 | locus YDL101C, strain DUN1, stronger effect = lower value 0.945 | locus YDL108W, strain KIN28, stronger effect = lower value 0.934 | locus YDL132W, strain cdc53, stronger effect = lower value 0.948 | locus YDL214C, strain PRR2, stronger effect = lower value 0.814 | locus YDR052C, strain DBF4, stronger effect = lower value 0.944 | locus YDR054C, strain cdc34, stronger effect = lower value 0.917 | locus YDR226W, strain ADK1, stronger effect = lower value 0.931 | locus YDR477W, strain SNF1, stronger effect = lower value 0.791 | locus YER123W, strain YCK3, stronger effect = lower value 0.721 | locus YER133W, strain GLC7, stronger effect = lower value 0.762 | locus YFL009W, strain cdc4, stronger effect = lower value 0.921 | locus YFL029C, strain CAK1, stronger effect = lower value 0.932 | locus YFR003C, strain YPI1, stronger effect = lower value 0.928 | locus YFR019W, strain FAB1, stronger effect = lower value 0.864 | locus YFR028C, strain CDC14, stronger effect = lower value 0.915 | locus YGR040W, strain KSS1, stronger effect = lower value 0.728 | locus YGR052W, strain FMP48, stronger effect = lower value 0.759 | locus YGR092W, strain DBF2, stronger effect = lower value 0.569 | locus YHR079C, strain IRE1, stronger effect = lower value 0.849 | locus YHR082C, strain KSP1, stronger effect = lower value 0.875 | locus YHR205W, strain SCH9, stronger effect = lower value 0.82 | locus YIL147C, strain SLN1, stronger effect = lower value 0.932 | locus YJL095W, strain BCK1, stronger effect = lower value 0.82 | locus YJL128C, strain PBS2, stronger effect = lower value 0.86 | locus YJL157C, strain FAR1, stronger effect = lower value 0.832 | locus YJR016C, strain ILV3, stronger effect = lower value 0.922 | locus YJR066W, strain TOR1 (second series), stronger effect = lower value 0.633 | locus YJR066W, strain TOR1, stronger effect = lower value 0.863 | locus YKL067W, strain YNK1, stronger effect = lower value 0.812 | locus YKL101W, strain HSL1, stronger effect = lower value 0.725 | locus YKL193C, strain SDS22, stronger effect = lower value 0.928 | locus YKL203C, strain TOR2, stronger effect = lower value 0.836 | locus YLR133W, strain CKI1, stronger effect = lower value 0.855 | locus YLR403W, strain SFP1, stronger effect = lower value 0.858 | locus YML070W, strain DAK1, stronger effect = lower value 0.698 | locus YMR001C, strain CDC5, stronger effect = lower value 0.921 | locus YMR205C, strain PFK2 (second series), stronger effect = lower value 0.846 | locus YMR277W, strain FCP1, stronger effect = lower value 0.917 | locus YNL006W, strain LST8, stronger effect = lower value 0.932 | locus YNL020C, strain ARK1, stronger effect = lower value 0.833 | locus YNL161W, strain CBK1, stronger effect = lower value 0.934 | locus YNL183C, strain NPR1, stronger effect = lower value 0.861 | locus YNL207W, strain RIO2, stronger effect = lower value 0.924 | locus YNL222W, strain SSU72, stronger effect = lower value 0.934 | locus YNL307C, strain MCK1 (second series), stronger effect = lower value 0.809 | locus YOL078W, strain AVO1, stronger effect = lower value 0.928 | locus YOL136C, strain PFK27, stronger effect = lower value 0.792 | locus YOR061W, strain CKA2, stronger effect = lower value 0.822 | locus YOR119C, strain RIO1, stronger effect = lower value 0.778 | locus YOR231W, strain MKK1, stronger effect = lower value 0.799 | locus YOR329C, strain SCD5, stronger effect = lower value 0.939 | locus YPL031C, strain PHO85, stronger effect = lower value 0.781 | locus YPL153C, strain RAD53, stronger effect = lower value 0.716 | locus YPL204W, strain HRR25, stronger effect = lower value 0.724 | locus YPL209C, strain IPL1, stronger effect = lower value 0.937 | locus YPR025C, strain CCL1, stronger effect = lower value 0.937 | locus YPR106W, strain ISR1, stronger effect = lower value 0.926 | locus YPR111W, strain DBF20, stronger effect = lower value 0.918 | strain NNK1, stronger effect = lower value 0.921 | strain TSCII, stronger effect = lower value 0.929
